What was measured:
Test in all cases: log2 ratio of Biotin-Ahx-Ub-VS probe labelling (fragment/DMSO); higher = less target engagement (more negative = stronger competition), active = hit call of the paper (q ≤ 0.05, log2 ratio ≤ -1)
Details in all cases: compound concentration: 200 uM; treatment time: 3 h
USP9X = USP9X (UniProt Q93008)
How it was run: (§1)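 HEK293T lysate (495 µg per sample, in Tris/CHAPS/IGEPAL buffer with protease inhibitors) was exposed in triplicate for 3 h to fragment at 200 µM or to vehicle, then to Biotin-Ahx-Ub-VS at 0.5 µM final for 1 h. Labelled DUBs were enriched on NeutrAvidin, digested with LysC and trypsin, and analysed by diaPASEF LC-MS/MS. Spectronaut label-free quantities were normalised to the global median, and values are average log2 ratios of fragment over vehicle from an unpaired t-test. Only proteins with ≥2 unique peptides were used.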

UniProt O00487 = molecular target: UniProt O00487
How it was run: as §1

UniProt O00507 = molecular target: UniProt O00507
Sequence of UniProt O00507 (O00507 whole entry): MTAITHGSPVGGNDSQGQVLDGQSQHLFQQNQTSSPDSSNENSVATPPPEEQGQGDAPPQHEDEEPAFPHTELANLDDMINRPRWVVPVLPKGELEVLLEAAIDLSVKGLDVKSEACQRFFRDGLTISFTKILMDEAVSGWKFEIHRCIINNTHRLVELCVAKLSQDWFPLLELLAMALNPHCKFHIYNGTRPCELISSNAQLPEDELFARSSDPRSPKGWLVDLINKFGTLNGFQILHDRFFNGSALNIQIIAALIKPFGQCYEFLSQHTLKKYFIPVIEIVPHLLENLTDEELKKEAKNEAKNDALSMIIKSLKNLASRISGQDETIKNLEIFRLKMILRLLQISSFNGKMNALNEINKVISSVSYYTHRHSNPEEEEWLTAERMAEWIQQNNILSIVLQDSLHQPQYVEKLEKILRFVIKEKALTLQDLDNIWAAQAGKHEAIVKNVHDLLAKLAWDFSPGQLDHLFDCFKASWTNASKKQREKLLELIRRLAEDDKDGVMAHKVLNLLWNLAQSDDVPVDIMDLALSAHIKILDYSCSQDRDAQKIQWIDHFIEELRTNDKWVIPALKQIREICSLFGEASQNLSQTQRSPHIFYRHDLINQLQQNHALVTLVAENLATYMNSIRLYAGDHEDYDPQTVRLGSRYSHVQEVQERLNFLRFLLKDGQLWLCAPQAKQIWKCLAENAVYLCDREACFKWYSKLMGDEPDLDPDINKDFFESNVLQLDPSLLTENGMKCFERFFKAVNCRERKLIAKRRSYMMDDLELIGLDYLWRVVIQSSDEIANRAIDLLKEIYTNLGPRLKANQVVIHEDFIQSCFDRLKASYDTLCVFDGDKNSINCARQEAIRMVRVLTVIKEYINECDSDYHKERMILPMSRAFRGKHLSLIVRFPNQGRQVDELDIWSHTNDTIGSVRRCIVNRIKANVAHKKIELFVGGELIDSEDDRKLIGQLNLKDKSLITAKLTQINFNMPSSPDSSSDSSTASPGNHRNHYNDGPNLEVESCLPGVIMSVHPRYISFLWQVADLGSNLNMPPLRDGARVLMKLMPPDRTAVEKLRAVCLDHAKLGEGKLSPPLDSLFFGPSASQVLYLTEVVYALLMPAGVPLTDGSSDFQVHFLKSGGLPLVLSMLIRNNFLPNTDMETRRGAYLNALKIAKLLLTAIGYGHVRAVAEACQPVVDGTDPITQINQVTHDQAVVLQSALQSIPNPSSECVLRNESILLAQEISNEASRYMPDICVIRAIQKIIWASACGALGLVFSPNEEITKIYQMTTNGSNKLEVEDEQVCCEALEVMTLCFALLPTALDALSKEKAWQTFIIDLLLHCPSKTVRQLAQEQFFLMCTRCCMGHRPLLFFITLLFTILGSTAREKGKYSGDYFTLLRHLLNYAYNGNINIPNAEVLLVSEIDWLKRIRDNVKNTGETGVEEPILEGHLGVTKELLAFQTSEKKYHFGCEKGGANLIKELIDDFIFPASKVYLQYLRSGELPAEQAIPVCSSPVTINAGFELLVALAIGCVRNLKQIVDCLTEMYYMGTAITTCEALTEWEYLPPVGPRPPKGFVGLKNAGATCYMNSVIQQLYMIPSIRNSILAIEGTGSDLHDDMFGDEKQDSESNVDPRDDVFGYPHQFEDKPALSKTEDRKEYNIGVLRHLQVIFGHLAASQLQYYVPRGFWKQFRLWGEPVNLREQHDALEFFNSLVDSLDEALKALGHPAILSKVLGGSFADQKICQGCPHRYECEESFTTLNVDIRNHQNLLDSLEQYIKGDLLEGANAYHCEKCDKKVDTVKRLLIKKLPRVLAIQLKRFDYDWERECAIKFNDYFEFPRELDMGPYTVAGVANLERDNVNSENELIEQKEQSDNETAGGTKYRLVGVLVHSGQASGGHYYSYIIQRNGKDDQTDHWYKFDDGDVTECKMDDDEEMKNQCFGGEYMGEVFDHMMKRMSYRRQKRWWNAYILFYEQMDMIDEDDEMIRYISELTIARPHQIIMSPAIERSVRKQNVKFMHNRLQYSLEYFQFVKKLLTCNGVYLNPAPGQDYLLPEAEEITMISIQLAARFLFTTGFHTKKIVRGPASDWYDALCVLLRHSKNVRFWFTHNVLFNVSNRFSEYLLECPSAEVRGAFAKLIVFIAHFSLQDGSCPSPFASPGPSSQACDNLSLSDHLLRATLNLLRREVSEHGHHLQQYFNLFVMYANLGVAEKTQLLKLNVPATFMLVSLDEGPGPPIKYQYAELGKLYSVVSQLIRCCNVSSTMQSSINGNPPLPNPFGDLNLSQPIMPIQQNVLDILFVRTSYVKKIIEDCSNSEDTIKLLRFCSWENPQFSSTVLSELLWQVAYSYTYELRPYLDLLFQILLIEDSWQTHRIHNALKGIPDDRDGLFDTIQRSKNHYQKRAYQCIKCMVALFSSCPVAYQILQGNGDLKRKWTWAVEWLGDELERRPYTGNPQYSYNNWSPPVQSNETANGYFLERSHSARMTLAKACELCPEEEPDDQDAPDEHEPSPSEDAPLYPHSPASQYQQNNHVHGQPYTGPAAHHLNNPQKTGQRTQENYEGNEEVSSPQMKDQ
How it was run: as §1

UniProt P51784 = molecular target: UniProt P51784
How it was run: as §1

UniProt Q5T2D3 = molecular target: T1, UniProt Q5T2D3
T1 sequence (whole entry): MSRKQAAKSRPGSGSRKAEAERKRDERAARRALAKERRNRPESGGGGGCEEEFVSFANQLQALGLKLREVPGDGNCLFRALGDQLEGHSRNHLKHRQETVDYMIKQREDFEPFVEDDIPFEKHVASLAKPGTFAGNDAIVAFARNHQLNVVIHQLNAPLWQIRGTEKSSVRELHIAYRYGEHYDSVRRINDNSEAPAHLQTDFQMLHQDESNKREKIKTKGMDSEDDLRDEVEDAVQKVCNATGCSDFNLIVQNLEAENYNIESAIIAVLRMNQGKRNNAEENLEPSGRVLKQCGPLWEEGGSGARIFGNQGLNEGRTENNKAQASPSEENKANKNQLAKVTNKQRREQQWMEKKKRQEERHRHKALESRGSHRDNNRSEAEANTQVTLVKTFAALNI
How it was run: as §1

UniProt Q8TE49 = molecular target: T2, UniProt Q8TE49
T2 sequence (whole entry): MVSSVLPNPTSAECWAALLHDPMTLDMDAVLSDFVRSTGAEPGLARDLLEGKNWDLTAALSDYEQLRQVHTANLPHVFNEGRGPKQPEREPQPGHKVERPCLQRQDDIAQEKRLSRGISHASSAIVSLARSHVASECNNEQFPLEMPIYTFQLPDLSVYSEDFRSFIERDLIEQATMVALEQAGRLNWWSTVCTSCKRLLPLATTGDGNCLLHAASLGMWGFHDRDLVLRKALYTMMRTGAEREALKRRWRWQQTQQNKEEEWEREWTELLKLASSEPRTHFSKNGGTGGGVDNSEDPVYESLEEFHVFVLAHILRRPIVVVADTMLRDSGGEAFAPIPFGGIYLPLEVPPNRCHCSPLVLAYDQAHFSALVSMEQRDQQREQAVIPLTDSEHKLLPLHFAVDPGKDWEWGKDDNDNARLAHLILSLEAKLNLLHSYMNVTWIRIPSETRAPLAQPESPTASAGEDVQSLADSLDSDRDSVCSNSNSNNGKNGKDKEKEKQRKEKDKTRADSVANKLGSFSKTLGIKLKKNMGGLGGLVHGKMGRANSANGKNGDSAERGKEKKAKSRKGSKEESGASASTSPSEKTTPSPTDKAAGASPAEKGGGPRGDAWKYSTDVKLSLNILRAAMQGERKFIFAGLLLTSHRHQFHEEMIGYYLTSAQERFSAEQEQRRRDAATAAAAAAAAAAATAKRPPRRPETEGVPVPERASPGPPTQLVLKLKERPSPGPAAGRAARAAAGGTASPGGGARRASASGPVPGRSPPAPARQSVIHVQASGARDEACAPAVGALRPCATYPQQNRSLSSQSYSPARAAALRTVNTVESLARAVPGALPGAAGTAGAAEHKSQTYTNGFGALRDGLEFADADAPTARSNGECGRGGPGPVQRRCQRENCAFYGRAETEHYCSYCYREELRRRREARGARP
How it was run: as §1

UniProt Q9P2H5 = molecular target: T3, UniProt Q9P2H5
T3 sequence (whole entry): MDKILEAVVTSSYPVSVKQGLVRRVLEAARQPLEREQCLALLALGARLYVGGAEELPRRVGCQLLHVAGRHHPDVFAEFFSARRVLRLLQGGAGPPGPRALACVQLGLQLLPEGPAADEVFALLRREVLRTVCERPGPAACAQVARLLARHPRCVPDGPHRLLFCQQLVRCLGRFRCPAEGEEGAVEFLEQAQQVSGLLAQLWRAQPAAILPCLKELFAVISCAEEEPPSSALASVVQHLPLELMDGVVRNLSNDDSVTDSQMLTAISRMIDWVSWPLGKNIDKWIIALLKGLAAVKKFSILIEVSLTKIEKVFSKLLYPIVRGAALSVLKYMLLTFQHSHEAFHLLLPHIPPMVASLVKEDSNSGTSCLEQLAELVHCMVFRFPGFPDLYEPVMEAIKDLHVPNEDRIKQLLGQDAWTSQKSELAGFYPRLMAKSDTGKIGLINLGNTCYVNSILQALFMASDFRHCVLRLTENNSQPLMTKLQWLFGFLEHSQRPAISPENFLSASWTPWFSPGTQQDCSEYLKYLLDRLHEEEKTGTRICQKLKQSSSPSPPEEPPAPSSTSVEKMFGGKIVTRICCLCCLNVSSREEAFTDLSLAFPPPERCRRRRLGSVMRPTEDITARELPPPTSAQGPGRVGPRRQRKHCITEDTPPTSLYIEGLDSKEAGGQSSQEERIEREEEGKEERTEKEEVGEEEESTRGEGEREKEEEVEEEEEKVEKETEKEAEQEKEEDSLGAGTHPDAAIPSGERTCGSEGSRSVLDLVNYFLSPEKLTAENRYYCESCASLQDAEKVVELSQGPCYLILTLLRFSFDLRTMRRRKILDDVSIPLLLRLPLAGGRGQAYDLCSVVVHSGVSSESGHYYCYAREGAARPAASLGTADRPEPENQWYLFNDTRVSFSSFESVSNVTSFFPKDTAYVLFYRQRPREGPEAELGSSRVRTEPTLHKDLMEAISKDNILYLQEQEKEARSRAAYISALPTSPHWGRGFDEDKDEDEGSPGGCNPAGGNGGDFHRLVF
How it was run: as §1

UniProt Q9UGI0 = molecular target: T4, UniProt Q9UGI0
T4 sequence (whole entry): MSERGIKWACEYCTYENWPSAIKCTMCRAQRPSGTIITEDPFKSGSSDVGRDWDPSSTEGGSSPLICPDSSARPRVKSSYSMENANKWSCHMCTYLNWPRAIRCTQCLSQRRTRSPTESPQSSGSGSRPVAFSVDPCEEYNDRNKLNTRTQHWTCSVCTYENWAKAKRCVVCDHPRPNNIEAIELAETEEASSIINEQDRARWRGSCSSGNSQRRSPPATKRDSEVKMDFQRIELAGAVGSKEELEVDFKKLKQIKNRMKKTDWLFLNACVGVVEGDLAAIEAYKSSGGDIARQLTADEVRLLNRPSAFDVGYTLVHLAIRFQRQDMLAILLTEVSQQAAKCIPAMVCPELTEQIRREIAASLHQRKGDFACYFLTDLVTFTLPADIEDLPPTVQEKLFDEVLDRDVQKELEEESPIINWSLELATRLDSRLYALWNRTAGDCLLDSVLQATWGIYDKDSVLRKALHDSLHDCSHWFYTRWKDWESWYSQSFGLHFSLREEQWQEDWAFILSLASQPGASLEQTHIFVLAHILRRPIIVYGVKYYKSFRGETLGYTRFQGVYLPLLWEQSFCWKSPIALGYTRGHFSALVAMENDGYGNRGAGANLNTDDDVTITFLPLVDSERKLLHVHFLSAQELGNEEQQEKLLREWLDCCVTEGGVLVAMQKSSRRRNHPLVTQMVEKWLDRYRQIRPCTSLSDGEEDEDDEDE
How it was run: as §1

YOD1 = molecular target: T5, YOD1 (UniProt Q5VVQ6)
T5 sequence (whole entry): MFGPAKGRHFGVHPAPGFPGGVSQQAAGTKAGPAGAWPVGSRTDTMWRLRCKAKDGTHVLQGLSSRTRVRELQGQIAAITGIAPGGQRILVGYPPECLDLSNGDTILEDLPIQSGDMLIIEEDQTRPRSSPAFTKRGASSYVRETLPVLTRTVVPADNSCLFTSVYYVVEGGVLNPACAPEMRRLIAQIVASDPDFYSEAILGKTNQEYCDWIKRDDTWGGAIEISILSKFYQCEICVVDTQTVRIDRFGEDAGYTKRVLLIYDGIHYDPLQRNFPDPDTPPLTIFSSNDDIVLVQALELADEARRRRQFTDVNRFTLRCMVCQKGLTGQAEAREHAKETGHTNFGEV
How it was run: as §1

Measured: log2 ratio of Biotin-Ahx-Ub-VS probe labelling

Sequence of USP9X (Q93008 whole entry, the tested form may be a part): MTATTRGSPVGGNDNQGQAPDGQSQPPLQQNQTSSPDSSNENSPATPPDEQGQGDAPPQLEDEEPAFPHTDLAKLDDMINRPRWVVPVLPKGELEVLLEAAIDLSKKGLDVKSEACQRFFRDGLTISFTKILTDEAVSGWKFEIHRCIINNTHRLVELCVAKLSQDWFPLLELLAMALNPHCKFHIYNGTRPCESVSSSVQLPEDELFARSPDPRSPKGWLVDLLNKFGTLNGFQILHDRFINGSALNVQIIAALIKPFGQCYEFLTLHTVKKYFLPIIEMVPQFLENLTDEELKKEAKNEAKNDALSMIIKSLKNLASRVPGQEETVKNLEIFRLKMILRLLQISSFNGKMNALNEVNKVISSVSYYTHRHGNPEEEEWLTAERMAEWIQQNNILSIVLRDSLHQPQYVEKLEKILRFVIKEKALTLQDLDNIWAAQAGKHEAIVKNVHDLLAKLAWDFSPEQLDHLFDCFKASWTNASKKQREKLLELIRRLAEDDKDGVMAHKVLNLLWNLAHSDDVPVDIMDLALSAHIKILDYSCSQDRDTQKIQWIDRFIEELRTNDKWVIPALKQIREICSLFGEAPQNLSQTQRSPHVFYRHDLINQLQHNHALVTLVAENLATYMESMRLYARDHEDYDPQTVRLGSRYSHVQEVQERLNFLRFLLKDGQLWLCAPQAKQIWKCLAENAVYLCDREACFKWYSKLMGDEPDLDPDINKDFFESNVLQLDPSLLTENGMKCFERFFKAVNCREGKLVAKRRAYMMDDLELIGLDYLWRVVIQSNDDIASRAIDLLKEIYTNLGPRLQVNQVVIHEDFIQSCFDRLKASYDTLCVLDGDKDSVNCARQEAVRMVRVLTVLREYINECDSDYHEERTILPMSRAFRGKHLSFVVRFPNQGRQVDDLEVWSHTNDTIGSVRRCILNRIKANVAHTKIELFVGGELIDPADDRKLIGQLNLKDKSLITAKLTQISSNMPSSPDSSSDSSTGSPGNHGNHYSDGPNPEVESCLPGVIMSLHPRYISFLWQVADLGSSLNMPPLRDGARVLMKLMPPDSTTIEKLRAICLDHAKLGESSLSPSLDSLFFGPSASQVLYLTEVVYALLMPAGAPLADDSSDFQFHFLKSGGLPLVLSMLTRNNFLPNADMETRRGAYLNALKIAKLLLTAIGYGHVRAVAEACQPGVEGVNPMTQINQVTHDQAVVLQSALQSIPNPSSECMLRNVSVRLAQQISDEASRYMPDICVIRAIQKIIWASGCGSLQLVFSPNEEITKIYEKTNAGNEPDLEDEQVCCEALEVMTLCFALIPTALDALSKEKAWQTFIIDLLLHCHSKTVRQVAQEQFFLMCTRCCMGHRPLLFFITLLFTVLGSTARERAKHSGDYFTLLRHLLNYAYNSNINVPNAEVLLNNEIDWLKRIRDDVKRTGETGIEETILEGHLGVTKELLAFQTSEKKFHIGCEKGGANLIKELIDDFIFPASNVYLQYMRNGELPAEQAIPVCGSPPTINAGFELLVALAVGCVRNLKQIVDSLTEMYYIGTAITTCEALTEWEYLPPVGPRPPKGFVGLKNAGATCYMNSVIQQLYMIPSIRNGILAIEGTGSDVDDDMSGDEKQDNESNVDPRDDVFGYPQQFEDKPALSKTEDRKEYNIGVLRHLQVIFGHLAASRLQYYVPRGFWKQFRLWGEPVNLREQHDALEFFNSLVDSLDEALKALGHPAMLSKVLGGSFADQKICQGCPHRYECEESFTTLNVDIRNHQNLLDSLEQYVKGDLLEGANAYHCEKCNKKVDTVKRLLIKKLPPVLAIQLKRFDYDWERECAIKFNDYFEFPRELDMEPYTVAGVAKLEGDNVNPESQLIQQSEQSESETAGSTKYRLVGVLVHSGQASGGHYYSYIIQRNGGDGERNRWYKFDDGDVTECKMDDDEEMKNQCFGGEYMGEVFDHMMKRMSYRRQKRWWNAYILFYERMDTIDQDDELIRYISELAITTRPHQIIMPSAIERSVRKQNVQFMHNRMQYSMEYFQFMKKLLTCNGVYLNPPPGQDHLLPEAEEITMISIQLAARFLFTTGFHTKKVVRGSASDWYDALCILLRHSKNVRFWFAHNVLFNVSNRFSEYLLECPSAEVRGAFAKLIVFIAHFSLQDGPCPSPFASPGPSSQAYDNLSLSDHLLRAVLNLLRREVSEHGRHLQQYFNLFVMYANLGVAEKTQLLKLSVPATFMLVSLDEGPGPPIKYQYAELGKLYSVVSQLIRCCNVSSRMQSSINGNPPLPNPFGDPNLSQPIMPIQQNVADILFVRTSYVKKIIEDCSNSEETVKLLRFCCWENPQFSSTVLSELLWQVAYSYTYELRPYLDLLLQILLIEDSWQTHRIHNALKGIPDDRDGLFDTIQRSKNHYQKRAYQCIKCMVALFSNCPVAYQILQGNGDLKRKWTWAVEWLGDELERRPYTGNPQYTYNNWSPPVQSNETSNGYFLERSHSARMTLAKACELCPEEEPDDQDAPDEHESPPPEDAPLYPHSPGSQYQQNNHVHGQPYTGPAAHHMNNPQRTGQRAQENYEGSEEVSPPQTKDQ

O=C(CCl)N1CCC(C(=O)N2CCCC2)CC1
inactive: USP9X -0.0236 | UniProt O00487 -0.108 | UniProt O00507 -0.126 | UniProt P51784 -0.2 | UniProt Q5T2D3 -0.068 | UniProt Q8TE49 -0.199 | UniProt Q9P2H5 -0.139 | UniProt Q9UGI0 0.0373 | YOD1 0.122
